# Test results reported in publication PMC7862700, “An all-to-all approach to the identification of sequence-specific readers for epigenetic DNA modifications on cytosine”.
# Columns and labels:
# Experiment in all cases: DAPPL (digital affinity profiling via proximity ligation, sequencing); 10 mM Tris-HCl pH 7.5, 50 mM NaCl, 1 mM DTT, 4% glycerol, room temperature, 30 min; GST-TFs on glutathione beads, 16-mer random dsDNA library, 0.1% formaldehyde crosslink after washing; high values mean tight binding
# [1] = target: T1, FLI1 (Homo sapiens, UniProt Q01543 1-452); details: protein: recombinant; tags: N-terminal GST; dsDNA, one strand shown
# T1 sequence: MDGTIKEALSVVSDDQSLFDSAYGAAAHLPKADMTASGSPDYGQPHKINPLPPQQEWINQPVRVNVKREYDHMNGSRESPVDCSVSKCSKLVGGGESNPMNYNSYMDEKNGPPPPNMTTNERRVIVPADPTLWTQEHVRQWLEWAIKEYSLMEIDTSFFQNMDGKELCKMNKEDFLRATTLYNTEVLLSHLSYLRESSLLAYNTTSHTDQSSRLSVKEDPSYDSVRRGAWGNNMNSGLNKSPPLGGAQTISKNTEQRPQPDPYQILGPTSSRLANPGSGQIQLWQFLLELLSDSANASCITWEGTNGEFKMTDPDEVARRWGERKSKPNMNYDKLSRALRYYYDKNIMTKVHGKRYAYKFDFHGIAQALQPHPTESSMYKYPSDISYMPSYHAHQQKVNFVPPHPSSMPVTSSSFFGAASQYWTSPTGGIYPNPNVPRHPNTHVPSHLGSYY
# In short: (§1)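 A tag-only sample was pooled with DNA-barcoded human transcription factors that had been expressed in yeast as GST fusions and captured on glutathione beads. The pools were incubated for 30 min at room temperature with 200 nmole of a random double-stranded 16-mer DNA library in Tris/NaCl/DTT/glycerol buffer, then washed, crosslinked with 0.1% formaldehyde, proximity-ligated (BsaI/T4 ligase, 1 h, 37 °C), PCR-amplified and sequenced on an Illumina NextSeq500. Binding signal is each hexamer's read frequency for a factor divided by its frequency for the tag-only sample.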
# [2] = target: T2, ELK1 (Homo sapiens, UniProt P19419 1-428); details: protein: recombinant; tags: N-terminal GST; dsDNA, one strand shown
# T2 sequence: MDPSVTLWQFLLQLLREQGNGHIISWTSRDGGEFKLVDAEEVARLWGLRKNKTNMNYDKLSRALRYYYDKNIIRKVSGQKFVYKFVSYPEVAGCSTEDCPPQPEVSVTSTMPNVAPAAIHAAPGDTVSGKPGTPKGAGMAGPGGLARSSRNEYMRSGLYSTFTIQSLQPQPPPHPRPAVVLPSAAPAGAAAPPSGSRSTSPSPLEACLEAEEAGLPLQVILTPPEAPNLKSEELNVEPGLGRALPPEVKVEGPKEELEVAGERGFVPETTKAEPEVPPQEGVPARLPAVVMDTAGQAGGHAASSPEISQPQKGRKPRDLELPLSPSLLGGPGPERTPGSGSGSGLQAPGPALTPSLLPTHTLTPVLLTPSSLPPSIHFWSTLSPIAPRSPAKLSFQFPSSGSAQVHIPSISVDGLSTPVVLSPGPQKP
# In short: as §1
# [3] = target: T3, GABPA (Homo sapiens, UniProt Q06546 1-454); details: protein: recombinant; tags: N-terminal GST; dsDNA, one strand shown
# T3 sequence: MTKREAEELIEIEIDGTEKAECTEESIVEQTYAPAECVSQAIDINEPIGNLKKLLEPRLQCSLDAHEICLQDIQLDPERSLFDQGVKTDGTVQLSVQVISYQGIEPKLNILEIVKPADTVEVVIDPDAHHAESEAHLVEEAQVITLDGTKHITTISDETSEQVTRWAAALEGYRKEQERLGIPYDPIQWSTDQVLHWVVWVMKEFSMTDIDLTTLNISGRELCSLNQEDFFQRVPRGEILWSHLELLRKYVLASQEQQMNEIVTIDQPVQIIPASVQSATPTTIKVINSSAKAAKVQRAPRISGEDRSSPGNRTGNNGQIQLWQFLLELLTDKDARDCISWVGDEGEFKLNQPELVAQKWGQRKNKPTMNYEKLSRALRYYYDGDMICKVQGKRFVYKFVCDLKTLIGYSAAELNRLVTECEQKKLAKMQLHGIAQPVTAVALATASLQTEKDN
# In short: as §1
# [4] = target: T4, ERG (Homo sapiens, UniProt P11308 1-479); details: protein: recombinant; tags: N-terminal GST; dsDNA, one strand shown
# T4 sequence: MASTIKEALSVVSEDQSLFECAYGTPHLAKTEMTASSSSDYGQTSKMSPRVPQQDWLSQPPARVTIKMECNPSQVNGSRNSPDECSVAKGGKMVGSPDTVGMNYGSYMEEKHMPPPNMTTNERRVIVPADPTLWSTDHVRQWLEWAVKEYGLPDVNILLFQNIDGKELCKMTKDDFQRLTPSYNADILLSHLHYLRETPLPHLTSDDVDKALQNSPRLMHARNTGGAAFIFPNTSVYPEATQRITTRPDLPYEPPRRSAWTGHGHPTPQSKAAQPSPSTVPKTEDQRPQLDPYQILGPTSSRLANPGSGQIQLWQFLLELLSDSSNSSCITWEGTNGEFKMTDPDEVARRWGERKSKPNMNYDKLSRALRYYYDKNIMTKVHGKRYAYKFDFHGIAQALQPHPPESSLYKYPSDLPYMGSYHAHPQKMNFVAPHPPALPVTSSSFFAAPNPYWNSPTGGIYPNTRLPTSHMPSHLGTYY
# In short: as §1
# [5] = target: ELF1 (Homo sapiens, UniProt P32519 1-619); details: protein: recombinant; tags: N-terminal GST; dsDNA, one strand shown
# In short: as §1
# [6] = target: T5, EHF (Homo sapiens, UniProt Q9NZC4 1-300); details: protein: recombinant; tags: N-terminal GST; dsDNA, one strand shown
# T5 sequence: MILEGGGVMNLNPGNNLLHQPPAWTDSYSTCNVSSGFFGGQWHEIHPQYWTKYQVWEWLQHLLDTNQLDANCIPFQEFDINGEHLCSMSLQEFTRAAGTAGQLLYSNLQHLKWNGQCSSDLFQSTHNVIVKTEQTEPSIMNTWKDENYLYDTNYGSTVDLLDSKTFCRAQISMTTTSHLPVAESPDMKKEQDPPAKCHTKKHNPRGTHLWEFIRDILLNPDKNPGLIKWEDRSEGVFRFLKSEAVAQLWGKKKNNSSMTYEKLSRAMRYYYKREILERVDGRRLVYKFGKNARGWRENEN
# In short: as §1
# [7] = target: SPI1 (Homo sapiens, UniProt P17947 1-270); details: protein: recombinant; tags: N-terminal GST; dsDNA, one strand shown
# In short: as §1
# [8] = target: SPIB (Homo sapiens, UniProt Q01892 1-262); details: protein: recombinant; tags: N-terminal GST; dsDNA, one strand shown
# In short: as §1
# [9] = target: T6, ELK3 (Homo sapiens, UniProt P41970 1-407); details: protein: recombinant; tags: N-terminal GST; dsDNA, one strand shown
# T6 sequence: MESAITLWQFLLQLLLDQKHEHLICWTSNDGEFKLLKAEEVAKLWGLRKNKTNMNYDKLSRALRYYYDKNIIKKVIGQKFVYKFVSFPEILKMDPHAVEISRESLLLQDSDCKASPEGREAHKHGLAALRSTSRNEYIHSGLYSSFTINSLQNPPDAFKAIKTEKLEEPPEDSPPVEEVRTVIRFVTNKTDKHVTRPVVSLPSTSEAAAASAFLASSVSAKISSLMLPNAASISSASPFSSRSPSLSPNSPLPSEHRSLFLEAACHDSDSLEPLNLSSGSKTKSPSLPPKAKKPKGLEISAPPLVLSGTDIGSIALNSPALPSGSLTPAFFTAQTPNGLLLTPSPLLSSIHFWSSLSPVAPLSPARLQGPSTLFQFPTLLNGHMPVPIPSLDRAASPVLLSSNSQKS
# In short: as §1
# [10] = target: T7, FEV (Homo sapiens, UniProt Q99581 1-238); details: protein: recombinant; tags: N-terminal GST; dsDNA, one strand shown
# T7 sequence: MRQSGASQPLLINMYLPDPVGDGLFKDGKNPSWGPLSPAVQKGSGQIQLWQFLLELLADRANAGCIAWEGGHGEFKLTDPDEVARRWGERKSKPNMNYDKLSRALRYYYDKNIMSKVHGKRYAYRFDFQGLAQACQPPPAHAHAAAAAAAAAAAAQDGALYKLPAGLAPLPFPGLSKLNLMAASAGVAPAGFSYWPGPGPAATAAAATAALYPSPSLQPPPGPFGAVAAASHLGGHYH
# In short: as §1
# [11] = target: ETV5 (Homo sapiens, UniProt P41161 1-510); details: protein: recombinant; tags: N-terminal GST; dsDNA, one strand shown
# In short: as §1
# [12] = target: HSF1 (Homo sapiens, UniProt Q00613 1-529); details: protein: recombinant; tags: N-terminal GST; chain copies: 3; dsDNA, one strand shown
# In short: as §1
# [13] = target: T8, SPIC (Homo sapiens, UniProt Q8N5J4 1-248); details: protein: recombinant; tags: N-terminal GST; dsDNA, one strand shown
# T8 sequence: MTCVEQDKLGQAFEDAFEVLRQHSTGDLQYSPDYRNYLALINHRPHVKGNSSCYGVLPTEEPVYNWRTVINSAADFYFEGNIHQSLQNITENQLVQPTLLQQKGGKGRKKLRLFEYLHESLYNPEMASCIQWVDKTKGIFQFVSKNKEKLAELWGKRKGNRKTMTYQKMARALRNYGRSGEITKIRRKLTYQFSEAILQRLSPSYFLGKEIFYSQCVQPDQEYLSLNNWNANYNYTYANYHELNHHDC
# In short: as §1
# [14] = target: ELF4 (Homo sapiens, UniProt Q99607 1-663); details: protein: recombinant; tags: N-terminal GST; dsDNA, one strand shown
# In short: as §1
# [15] = target: T9, ELK4 (Homo sapiens, UniProt P28324-2 1-405); details: protein: recombinant; tags: N-terminal GST; dsDNA, one strand shown
# T9 sequence: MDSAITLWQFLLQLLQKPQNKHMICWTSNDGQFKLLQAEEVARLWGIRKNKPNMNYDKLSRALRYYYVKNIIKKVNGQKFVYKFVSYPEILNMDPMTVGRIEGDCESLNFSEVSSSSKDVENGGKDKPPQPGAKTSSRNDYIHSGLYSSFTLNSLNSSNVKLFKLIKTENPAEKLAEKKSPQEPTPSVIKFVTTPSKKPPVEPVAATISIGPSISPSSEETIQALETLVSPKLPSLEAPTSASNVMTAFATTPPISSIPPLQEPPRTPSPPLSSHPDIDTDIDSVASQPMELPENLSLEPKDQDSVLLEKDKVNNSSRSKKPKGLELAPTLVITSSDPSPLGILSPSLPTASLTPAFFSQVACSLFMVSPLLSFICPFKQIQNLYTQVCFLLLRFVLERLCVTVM
# In short: as §1
# [16] = target: T10, ETV2 (Homo sapiens, UniProt O00321 1-342); details: protein: recombinant; tags: N-terminal GST; dsDNA, one strand shown
# T10 sequence: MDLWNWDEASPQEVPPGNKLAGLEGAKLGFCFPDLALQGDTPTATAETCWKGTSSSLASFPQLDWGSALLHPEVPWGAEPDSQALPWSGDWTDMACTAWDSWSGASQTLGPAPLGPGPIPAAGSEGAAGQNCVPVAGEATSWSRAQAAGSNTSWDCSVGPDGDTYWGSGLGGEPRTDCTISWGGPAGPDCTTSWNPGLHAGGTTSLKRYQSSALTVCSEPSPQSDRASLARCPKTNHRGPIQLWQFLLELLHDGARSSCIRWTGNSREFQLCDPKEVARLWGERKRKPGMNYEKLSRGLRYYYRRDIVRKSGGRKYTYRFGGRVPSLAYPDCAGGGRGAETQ
# In short: as §1
# [17] = target: T11, ELF3 (Homo sapiens, UniProt P78545 1-371); details: protein: recombinant; tags: N-terminal GST; dsDNA, one strand shown
# T11 sequence: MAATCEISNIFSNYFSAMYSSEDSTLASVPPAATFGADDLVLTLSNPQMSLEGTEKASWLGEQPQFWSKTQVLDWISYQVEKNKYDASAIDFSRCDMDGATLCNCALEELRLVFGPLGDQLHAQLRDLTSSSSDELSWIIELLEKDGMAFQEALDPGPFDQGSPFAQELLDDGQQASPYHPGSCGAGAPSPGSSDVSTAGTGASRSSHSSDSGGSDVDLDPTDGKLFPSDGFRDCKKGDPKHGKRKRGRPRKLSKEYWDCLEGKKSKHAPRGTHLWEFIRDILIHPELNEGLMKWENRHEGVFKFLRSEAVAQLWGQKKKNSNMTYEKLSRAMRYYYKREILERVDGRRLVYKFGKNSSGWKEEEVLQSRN
# In short: as §1
# [18] = target: ETV1 (Homo sapiens, UniProt P50549 1-477); details: protein: recombinant; tags: N-terminal GST; dsDNA, one strand shown
# In short: as §1
# Sequence of ETV5 (P41161 whole entry): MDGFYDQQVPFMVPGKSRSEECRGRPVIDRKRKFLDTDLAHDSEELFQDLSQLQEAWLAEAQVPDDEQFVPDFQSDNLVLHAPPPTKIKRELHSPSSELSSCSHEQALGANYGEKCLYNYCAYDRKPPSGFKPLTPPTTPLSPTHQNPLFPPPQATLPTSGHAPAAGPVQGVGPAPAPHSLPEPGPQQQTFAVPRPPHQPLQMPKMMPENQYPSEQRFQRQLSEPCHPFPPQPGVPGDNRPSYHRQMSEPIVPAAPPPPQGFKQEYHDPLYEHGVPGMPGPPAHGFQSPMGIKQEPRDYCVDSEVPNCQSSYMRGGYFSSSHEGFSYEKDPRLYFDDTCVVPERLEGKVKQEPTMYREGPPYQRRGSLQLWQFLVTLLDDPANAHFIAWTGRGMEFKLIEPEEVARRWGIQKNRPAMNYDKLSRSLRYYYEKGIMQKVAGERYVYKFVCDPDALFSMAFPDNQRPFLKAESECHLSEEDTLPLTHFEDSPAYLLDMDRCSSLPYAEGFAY
# Sequence of ETV1 (P50549 whole entry): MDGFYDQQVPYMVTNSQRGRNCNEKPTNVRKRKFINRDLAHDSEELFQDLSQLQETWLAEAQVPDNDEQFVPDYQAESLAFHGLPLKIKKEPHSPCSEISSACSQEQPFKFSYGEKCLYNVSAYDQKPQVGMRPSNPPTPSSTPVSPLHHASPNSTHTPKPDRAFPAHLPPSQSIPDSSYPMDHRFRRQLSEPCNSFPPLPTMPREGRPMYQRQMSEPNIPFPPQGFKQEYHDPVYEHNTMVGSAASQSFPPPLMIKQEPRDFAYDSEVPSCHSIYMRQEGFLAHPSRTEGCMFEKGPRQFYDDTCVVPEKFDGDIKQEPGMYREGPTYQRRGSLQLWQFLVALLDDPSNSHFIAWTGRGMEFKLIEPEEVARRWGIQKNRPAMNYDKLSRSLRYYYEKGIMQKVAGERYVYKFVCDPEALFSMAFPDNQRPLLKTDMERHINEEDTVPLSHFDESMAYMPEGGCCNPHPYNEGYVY
# Sequence of SPIB (Q01892 whole entry): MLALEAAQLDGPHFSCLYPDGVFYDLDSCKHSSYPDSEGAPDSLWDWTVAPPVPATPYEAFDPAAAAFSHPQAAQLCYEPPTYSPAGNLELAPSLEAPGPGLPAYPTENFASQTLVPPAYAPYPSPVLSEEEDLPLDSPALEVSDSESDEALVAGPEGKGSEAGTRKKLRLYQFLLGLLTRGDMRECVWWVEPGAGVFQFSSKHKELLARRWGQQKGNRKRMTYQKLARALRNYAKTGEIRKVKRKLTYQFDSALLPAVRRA
# Sequence of ELF4 (Q99607 whole entry): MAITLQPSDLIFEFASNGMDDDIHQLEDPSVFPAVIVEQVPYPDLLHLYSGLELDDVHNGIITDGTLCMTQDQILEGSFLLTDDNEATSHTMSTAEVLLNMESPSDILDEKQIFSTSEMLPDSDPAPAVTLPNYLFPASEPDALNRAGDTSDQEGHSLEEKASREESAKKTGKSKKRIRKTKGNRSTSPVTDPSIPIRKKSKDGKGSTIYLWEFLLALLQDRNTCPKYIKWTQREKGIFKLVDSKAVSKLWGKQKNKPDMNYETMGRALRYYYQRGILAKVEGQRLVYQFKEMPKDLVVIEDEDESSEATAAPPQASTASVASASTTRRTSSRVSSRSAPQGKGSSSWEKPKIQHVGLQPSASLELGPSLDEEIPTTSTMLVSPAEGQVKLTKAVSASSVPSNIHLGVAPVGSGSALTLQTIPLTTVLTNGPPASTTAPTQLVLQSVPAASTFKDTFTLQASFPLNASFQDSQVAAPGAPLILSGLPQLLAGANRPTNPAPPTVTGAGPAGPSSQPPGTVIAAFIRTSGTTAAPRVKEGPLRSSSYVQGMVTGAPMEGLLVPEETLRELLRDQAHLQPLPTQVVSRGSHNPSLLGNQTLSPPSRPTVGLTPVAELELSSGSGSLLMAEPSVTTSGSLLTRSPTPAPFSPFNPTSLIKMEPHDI
# Sequence of ELF1 (P32519 whole entry): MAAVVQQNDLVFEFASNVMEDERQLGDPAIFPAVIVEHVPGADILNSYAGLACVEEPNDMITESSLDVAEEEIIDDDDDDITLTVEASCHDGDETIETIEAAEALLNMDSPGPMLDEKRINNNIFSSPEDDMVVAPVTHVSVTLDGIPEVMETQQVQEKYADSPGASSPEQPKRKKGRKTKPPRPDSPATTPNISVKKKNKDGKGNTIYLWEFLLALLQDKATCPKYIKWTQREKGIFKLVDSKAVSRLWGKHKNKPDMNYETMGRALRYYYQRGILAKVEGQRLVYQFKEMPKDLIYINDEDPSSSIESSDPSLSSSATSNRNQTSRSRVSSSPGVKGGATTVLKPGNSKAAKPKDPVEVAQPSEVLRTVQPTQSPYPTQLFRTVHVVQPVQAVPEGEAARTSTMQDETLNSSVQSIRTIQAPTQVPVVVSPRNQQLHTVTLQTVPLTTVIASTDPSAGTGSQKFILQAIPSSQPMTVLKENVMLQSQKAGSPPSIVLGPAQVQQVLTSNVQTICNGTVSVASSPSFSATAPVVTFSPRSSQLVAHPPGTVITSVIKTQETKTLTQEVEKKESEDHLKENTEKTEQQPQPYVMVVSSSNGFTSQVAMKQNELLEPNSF
# Sequence of HSF1 (Q00613 whole entry): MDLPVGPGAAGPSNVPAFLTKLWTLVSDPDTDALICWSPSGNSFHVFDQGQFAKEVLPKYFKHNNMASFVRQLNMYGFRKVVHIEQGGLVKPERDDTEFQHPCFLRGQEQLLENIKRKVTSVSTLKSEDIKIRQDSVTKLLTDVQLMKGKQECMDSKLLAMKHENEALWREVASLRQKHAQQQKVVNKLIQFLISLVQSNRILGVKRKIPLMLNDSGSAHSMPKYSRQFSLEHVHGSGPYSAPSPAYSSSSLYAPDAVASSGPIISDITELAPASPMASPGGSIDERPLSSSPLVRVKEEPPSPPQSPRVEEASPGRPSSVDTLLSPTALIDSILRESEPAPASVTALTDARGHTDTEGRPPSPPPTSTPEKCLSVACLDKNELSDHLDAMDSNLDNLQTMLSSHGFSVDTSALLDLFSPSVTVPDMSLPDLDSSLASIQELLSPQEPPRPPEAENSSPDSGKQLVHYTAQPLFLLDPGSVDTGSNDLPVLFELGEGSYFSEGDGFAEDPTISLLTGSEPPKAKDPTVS
sequence,measurement,setting,value
TGAAAC,binding signal,[1],"1.31 fold enrichment (6-mer frequency, TF over GST control)"
same,binding signal,[2],"1.29 fold enrichment (6-mer frequency, TF over GST control)"
same,binding signal,[3],"1.25 fold enrichment (6-mer frequency, TF over GST control)"
same,binding signal,[4],"1.16 fold enrichment (6-mer frequency, TF over GST control)"
same,binding signal,[5],"1.4 fold enrichment (6-mer frequency, TF over GST control)"
same,binding signal,[6],"1.28 fold enrichment (6-mer frequency, TF over GST control)"
same,binding signal,[7],"1.28 fold enrichment (6-mer frequency, TF over GST control)"
same,binding signal,[8],"1.18 fold enrichment (6-mer frequency, TF over GST control)"
same,binding signal,[9],"1.33 fold enrichment (6-mer frequency, TF over GST control)"
same,binding signal,[10],"1.31 fold enrichment (6-mer frequency, TF over GST control)"
same,binding signal,[11],"1.33 fold enrichment (6-mer frequency, TF over GST control)"
same,binding signal,[12],"1.13 fold enrichment (6-mer frequency, TF over GST control)"
same,binding signal,[13],"1.27 fold enrichment (6-mer frequency, TF over GST control)"
same,binding signal,[14],"1.27 fold enrichment (6-mer frequency, TF over GST control)"
same,binding signal,[15],"1.18 fold enrichment (6-mer frequency, TF over GST control)"
same,binding signal,[16],"1.4 fold enrichment (6-mer frequency, TF over GST control)"
same,binding signal,[17],"1.42 fold enrichment (6-mer frequency, TF over GST control)"
same,binding signal,[18],"1.27 fold enrichment (6-mer frequency, TF over GST control)"
